According to ChEMBL document CHEMBL3988442, “University of Dundee, Small-Polar-MMV Screening Library” (2021):
For part of these data: Potency and affinity values are given separately.

How the values were obtained:
Parameters in all cases: scale not given: direction of the effect not stated beside the values
[1] = target: Protein translocase subunit SecA (Escherichia coli (strain K12)) (UniProt P10408); test: Assay to Identify E. coli SecA ATPase Inhibitors; format: functional; settings: 30 µM
[2] = target: T1, Ubiquitin-activating enzyme e1, putative (Leishmania donovani (strain BPK282A1)) (UniProt E9BSI1); test: Leishmania donovani Ubiquitin Activating Enzyme (LdE1); format: functional; settings: 30 µM
T1 sequence (whole entry): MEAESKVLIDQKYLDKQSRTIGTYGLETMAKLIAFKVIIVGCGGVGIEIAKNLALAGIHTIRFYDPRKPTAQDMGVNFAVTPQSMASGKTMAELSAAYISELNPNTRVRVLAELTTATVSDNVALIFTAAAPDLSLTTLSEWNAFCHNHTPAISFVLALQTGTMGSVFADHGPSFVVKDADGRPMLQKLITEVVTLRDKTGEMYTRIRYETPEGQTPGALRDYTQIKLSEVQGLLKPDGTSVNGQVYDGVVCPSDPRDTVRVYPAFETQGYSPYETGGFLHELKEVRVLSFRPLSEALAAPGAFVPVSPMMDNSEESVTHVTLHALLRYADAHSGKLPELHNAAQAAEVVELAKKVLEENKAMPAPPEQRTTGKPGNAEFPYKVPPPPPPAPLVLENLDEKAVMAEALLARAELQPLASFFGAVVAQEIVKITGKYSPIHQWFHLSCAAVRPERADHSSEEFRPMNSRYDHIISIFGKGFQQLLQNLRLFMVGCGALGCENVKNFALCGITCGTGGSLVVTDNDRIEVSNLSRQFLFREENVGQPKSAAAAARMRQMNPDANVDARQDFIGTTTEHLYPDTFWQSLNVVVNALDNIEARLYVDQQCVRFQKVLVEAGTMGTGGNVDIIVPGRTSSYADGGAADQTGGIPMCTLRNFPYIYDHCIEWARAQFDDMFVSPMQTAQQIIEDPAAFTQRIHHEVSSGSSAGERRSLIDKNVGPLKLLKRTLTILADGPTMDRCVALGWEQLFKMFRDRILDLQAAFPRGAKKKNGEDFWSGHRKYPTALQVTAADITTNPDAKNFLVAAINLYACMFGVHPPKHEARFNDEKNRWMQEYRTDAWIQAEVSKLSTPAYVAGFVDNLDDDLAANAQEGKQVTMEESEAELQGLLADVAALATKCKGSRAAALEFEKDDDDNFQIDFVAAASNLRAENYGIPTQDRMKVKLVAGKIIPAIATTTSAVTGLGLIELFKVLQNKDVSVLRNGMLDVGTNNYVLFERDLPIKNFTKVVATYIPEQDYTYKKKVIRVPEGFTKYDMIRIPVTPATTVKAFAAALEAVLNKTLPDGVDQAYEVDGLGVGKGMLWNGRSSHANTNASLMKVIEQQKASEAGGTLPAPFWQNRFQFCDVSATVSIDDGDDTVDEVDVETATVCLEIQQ

[3] = target: AMP-activated protein kinase, AMPK (Homo sapiens) (UniProt P54646+O43741+P54619+Q9UGJ0+Q9Y478+Q13131+Q9UGI9); test: AMP-dependent Kinase enzyme assay. An in vitro enzyme assay that detects ADP turnover that is directly proportional to AMPK activity. This uses naive AMPK that is activated during the assay with MK-8722; format: functional; settings: 30 µM
[4] = target: Sialic acid-binding Ig-like lectin 9 (Homo sapiens) (UniProt Q9Y336); test: Hs-Siglec9 ALPHAscreen SOP 20170721; settings: 10 µM
Trypanosoma cruzi = test: Trypanosoma cruzi phosphomannomutase and mannose-1-phosphate guanylyltransferase assay; format: functional; settings: 10 µM
[5] = target: T2, Arginase-2, mitochondrial (Homo sapiens) (UniProt P78540); test: in vitro enzyme assay to detect the production of urea directly proportional to the activity of Arginase II; format: functional; settings: 33.3 µM; further: in the data most compounds retested in dose-response had high values
T2 sequence (whole entry): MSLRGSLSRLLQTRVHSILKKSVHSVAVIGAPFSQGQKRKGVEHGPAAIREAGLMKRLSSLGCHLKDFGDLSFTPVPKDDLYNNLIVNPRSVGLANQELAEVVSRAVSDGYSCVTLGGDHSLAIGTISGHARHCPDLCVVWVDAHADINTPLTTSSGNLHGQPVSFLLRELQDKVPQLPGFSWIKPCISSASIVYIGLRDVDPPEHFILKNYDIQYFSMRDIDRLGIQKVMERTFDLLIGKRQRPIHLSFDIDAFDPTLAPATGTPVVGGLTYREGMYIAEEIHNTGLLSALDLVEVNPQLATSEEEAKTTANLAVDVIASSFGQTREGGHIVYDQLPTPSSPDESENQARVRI

[6] = target: T3, Proteasome subunit beta (Trypanosoma cruzi) (UniProt O96673); test: Trypanosoma cruzi proteasome chymotrypsin-like activity (TcProtChymo) assay.; further: in the data most compounds retested in dose-response had high values; format: functional; settings: 9.37 µM
T3 sequence (whole entry): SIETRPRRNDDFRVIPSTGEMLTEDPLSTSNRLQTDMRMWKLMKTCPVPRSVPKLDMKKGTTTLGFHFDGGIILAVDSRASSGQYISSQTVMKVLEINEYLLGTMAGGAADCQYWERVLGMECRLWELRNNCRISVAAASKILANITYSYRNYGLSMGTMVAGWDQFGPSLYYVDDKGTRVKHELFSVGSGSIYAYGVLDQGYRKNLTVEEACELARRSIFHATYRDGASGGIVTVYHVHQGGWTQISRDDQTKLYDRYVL

Homo sapiens = species: Homo sapiens; test: To identify inhibition of the IFN signalling (Jak-Stat) pathway via expression of an eGFP reporter gene under the control of an IFN-stimulated response element (ISRE) containing MxA promoter.; format: functional; settings: 30 µM
[7] = target: T4, Tyrosyl-tRNA synthetase, putative (Trypanosoma cruzi (strain CL Brener)) (UniProt Q4DSP6); test: Trypanosoma cruzi tyrosyl tRNA synthetase (TcYRS) _High Tyrosine SOP; format: functional; settings: 30 µM; further: in the data most compounds retested in dose-response had high values
T4 sequence (whole entry): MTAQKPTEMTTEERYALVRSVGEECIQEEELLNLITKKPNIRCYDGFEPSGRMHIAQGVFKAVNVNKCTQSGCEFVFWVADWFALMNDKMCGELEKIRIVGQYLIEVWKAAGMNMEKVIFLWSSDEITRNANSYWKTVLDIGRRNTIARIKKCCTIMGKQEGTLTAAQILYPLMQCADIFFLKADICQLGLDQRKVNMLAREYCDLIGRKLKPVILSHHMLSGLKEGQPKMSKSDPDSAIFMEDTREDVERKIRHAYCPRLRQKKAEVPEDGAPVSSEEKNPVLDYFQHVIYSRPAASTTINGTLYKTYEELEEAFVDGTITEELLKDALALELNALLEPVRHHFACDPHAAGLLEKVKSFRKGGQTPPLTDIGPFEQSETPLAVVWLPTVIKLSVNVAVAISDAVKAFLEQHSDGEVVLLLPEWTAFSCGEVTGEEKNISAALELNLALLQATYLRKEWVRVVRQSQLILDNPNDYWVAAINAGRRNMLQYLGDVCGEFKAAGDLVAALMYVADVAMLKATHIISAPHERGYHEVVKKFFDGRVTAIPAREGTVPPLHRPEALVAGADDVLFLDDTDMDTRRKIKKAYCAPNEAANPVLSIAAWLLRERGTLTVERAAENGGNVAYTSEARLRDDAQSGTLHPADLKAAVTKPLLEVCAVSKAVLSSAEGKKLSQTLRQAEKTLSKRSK

[8] = target: T4, Tyrosyl-tRNA synthetase, putative (Trypanosoma cruzi (strain CL Brener)); test: Trypanosoma cruzi tyrosyl tRNA synthetase (TcYRS) SOP; format: functional; settings: 30 µM
[9] = target: Chromo domain-containing protein 1 (Saccharomyces cerevisiae (strain ATCC 204508 / S288c) (Baker's yeast)) (UniProt P32657); test: ScCHD-1 Enzyme Inhibition Assay; format: functional; settings: 30 µM; further: in the data most compounds retested in dose-response had high values
Chain of Chromo domain-containing protein 1 (Saccharomyces cerevisiae (strain ATCC 204508 / S288c) (Baker's yeast)) (P32657 whole entry, the tested form may be a part): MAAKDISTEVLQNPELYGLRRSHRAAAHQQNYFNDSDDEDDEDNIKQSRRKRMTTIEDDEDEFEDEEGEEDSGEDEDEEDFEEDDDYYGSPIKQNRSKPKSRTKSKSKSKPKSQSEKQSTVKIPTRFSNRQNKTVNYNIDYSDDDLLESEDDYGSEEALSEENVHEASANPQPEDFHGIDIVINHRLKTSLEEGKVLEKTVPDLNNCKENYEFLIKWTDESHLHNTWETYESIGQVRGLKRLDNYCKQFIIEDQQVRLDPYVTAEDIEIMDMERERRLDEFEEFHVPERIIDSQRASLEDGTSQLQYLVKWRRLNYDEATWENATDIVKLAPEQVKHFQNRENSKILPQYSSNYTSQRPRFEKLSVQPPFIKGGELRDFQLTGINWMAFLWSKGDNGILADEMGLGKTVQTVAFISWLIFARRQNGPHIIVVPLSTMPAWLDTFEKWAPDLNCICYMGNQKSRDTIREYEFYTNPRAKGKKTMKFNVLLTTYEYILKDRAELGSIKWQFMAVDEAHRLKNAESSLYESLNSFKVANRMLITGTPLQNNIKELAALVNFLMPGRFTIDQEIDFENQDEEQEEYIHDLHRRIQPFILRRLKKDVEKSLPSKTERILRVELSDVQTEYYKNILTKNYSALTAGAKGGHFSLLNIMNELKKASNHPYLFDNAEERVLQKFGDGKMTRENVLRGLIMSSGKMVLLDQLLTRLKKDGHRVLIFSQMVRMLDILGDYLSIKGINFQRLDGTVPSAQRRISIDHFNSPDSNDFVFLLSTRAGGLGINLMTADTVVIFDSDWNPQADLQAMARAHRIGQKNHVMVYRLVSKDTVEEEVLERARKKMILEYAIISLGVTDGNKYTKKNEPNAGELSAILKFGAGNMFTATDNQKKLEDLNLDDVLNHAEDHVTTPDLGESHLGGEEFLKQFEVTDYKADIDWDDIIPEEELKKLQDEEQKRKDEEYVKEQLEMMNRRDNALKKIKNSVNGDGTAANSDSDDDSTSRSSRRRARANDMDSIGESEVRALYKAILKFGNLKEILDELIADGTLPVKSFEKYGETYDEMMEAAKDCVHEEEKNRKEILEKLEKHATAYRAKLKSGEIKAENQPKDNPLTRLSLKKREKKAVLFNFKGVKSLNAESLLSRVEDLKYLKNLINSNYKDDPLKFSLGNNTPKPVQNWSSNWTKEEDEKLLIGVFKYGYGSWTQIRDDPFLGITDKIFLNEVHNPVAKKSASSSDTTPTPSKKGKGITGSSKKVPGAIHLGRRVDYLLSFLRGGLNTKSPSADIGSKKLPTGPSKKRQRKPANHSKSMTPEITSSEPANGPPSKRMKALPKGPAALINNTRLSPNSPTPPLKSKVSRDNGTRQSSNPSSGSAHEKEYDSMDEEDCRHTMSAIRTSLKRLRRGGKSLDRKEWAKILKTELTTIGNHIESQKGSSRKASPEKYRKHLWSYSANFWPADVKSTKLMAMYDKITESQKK

Chain of Protein translocase subunit SecA (Escherichia coli (strain K12)) (P10408 whole entry): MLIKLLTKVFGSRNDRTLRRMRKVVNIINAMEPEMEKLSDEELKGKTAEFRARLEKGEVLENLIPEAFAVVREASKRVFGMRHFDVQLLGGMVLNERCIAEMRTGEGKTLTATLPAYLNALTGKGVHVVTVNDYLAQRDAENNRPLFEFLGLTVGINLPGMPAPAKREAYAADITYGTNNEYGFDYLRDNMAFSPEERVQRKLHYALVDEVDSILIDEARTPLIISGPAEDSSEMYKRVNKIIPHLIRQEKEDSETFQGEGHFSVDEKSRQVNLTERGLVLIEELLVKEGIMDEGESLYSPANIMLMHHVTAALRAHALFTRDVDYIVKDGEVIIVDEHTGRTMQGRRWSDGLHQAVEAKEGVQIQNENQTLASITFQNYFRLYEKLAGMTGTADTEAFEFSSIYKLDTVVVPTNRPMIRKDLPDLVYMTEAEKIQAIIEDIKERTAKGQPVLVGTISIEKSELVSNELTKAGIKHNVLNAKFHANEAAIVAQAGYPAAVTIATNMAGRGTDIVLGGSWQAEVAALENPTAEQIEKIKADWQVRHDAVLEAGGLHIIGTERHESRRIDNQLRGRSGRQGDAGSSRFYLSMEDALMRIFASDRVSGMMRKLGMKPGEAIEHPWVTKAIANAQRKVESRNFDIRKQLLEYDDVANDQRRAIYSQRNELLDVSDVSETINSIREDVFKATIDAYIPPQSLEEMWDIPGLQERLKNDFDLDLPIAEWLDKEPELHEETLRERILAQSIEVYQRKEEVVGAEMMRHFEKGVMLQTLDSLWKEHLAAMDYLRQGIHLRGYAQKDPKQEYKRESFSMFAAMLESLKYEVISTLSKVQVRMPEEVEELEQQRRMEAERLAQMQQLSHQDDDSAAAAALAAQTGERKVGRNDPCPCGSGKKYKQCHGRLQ
Chain of Sialic acid-binding Ig-like lectin 9 (Homo sapiens) (Q9Y336 whole entry): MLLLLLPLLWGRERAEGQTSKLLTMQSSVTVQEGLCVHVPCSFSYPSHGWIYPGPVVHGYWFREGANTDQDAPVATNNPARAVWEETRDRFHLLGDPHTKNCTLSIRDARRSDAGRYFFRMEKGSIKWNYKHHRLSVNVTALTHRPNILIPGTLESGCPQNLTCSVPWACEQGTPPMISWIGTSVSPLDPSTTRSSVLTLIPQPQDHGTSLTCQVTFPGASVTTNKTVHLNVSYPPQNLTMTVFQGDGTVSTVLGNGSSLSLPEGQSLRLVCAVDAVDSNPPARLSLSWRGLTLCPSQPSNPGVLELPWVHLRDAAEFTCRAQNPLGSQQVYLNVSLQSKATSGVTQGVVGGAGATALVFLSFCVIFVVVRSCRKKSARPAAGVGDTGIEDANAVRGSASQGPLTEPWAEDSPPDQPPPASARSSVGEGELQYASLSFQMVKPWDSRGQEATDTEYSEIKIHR

| SMILES | Percent Effect [1] [%] | Percent Effect [2] [%] | Percent Effect [3] [%] | Percent Effect [4] [%] | Percent Effect (Trypanosoma cruzi) [%] | Percent Effect [5] [%] | Percent Effect [6] [%] | Percent Effect (Homo sapiens) [%] | Percent Effect [7] [%] | Percent Effect [8] [%] | Percent Effect [9] [%] |
| --- | --- | --- | --- | --- | --- | --- | --- | --- | --- | --- | --- |
| CC(C)CNC(=O)[C@H]1CCS(=O)(=O)[C@@H]2CN(Cc3ccc(Cl)cc3)C[C@H]12 | -2.67 | 2.7 | -1.66 | -4.02 | 1.17 | 2.5 | 22.7 | -6.94 | 11.9 | 13.4 | -1.05 |
| COc1ccc(C(O)CNc2c(C#N)c(=O)n(C)c(=O)n2C)cc1 (stereo unspecified) | 0.0916 | 12.7 | 4.15 | -13.6 | -6.33 | 5.32 | 2.87 | 9.61 | 5.42 | 11.4 | -5.56 |
| COCCNC(=O)C[C@@H]1COC[C@H]2CN(C(=O)c3cnccn3)C[C@@H]12 | -0.696 | 8.22 | -4.71 | 7.09 | 6.15 | 1.6 | 11.2 | 21.4 | 9.38 | 13.6 | -3.17 |
| CC(=O)N(Cc1noc(C)n1)C1CCN(Cc2ccncc2Cl)C1 (stereo unspecified) | -3.16 | 16.5 | -1.3 | 0.699 | -1.95 | 2.8 | 12.5 | 8.22 | 3.12 | 12.7 | -16 |
| Cc1ccc(C(=O)N2CCCC(C(=O)N3CCCCC3)C2)c(O)c1 (stereo unspecified) | -7.91 | 10.8 | -4.33 | -0.223 | -5.19 | -1.2 | -2.7 | 12.5 | 2.46 | 1.24 | -4.49 |
| O=S1(=O)C[C@@H]2[C@H](C1)N(Cc1ncc[nH]1)CCN2CC1CC1 | -2.38 | 0 | -1.5 | -1.31 | -3.28 | 1.43 | 3.45 | 1.15 | 5.82 | 14.6 | -2.92 |
| COc1ccccc1OCCN1CCCC(c2noc(C3CC3)n2)C1 (stereo unspecified) | -3.76 | 0 | -2.32 | -0.399 | -2.24 | 3.12 | 5.41 | -3.11 | 2.73 | 6.17 | -4.48 |
| COc1ccc(C)cc1S(=O)(=O)NCC(c1cccn1C)N(C)C (stereo unspecified) | -6.79 | 8.22 | -12.1 | 2.18 | -5.49 | 1.36 | 12.2 | 6.68 | 5.38 | 10 | 104 |
| O=C(Nc1ncn(CC(=O)N2CCCCCC2)n1)C1CCCO1 (stereo unspecified) | -2.31 | 7.89 | 0.569 | 1.68 | -6.39 | 4.6 | 1 | 17.6 | 2.45 | 9.76 | -1.04 |
| Fc1cccc(N2CCCC3(C2)CN(c2ncccn2)CCO3)c1 (stereo unspecified) | -0.397 | 13 | 2.68 | -5.04 | -2.66 | 3.23 | 9.4 | 23.1 | 7.41 | 14.1 | -4.87 |
| CNS(=O)(=O)c1cccc(CNc2nccc(C(F)(F)F)n2)c1 | -0.353 | 16.2 | 14.6 | -2.3 | 5.19 | -1.6 | 15.1 | 46.9 | -0.493 | 16.1 | -15.9 |
| CCSCCNC(=O)C(c1cccc(C)c1)N(C)C (stereo unspecified) | 0.71 | 16.2 | 4.54 | 18.5 | 4.83 | 1.43 | 12.1 | 20.1 | 6.88 | 17.1 | -11.3 |
| CC(NC(=O)NCCOc1ccc(F)c(F)c1)c1nncn1C (stereo unspecified) | -3.44 | 5.2 | 2.42 | 5.57 | 7.15 | 2.74 | 12.5 | 16.9 | 4.76 | 9.41 | -12.3 |
| CC(NCc1ccncc1)c1cc(F)ccc1N1CCN(C)CC1 (stereo unspecified) | -1.22 | 5.41 | -10.4 | 21 | 6.16 | 15.6 | 5.58 | -10.1 | 2.15 | 11.1 | -9.91 |
| CC(C)c1nc(C2CCCN(C(=O)CCn3ccnc3)C2)no1 (stereo unspecified) | -0.0893 | 24.3 | -7.28 | -4.78 | 1.42 | -17.6 | 16.4 | 19.3 | 6.4 | 18.5 | -10.5 |
| CC(NC(=O)NCCCN(C)C)c1ccc2c(c1)CCC(=O)N2 (stereo unspecified) | -3.72 | 13 | 0.292 | -0.949 | 10.1 | -6.05 | 15 | -16.2 | 8.74 | 21.9 | -6.2 |
| CC(=O)Nc1nc(C(=O)NC(C)c2ccc3c(c2)OCCO3)cs1 (stereo unspecified) | -5.25 | 18.2 | 6.51 | -11.3 | 5 | -4 | 8.97 | 14.6 | 3.81 | 21.2 | -21.9 |
| CCc1cnc(CN(C(C)=O)C2CCN(CCc3cnn(C)c3)C2)o1 (stereo unspecified) | -2.73 | 18.4 | -1.21 | -1.24 | -1.21 | 2.16 | 9.56 | -1.17 | 7.39 | 18.5 | -6.82 |
| COc1cc(CC(O)CO)c(OC)c2c1OCO2 (stereo unspecified) | -6.55 | 14.7 | -12.3 | 4.03 | 6.29 | -12.5 | 9.8 | 5.7 | 8.47 | 15.4 | -21.2 |
| CC(C)c1cc(C(=O)N2CCN(Cc3ccsc3)CC2)n[nH]1 | -2.94 | 13.5 | -2.35 | 15 | 5.57 | 18.1 | 12.1 | 28 | 4.3 | 18.5 | -3.72 |
| CCN(CC1CN(Cc2ncc(C)o2)CCO1)c1cccnn1 (stereo unspecified) | -4.91 | -2.67 | -8.97 | 2.4 | 5.16 | 2.6 | 12.2 | 12 | 7.1 | 6.17 | -0.756 |
